# Values joined by “and” are separate entries in the source; they are usually repeats but may differ in a detail not shown here. Equal entries are not always repeated. Results filed as inconclusive are left out. A call without a number means that no potency is given here. A structure can be active in one record and inactive in another. Active and inactive are the calls of the source. Unless noted, calls follow the shape of the dose curve; as a rule, active = well fitted curve in the direction sought with a large enough effect in the repeat runs; inconclusive = weak or mixed curves; inactive = no such curve, though single readings can be large; an effect the other way counts as inactive or inconclusive. Residues, ends and D or L forms follow the SMILES beside them.
# Assays:
# [1] = qHTS RealTime-Glo MT Cell Viability Assay in HEK293 cells - 0 hour (AID 1224880); also: top concentration of the series differs between compounds; nearly all actives have a fitted effect of over 45% in size
# In short: (§1)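 Tox21 screen in HEK293 using RealTime-Glo MT chemistry, with cells and reagent co-dispensed. Luminescence proportional to viable cell number was captured at intervals during 40 h compound exposure at 37 C.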
# [2] = A CellTox Green Cytotoxicity Assay to monitor cytotoxicity in HEK293 cells - 32 hour (AID 1224881); also: nearly all actives have a fitted effect of over 40% in size; also: potency is read from the fitted curve at half-maximal effect
# In short: (§2)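 Seeding of HEK293 cells together with cytotoxicity dye preceded a 5 h incubation at 37 C/5% CO2. Test compounds in DMSO were then added and fluorescence monitored across 40 h.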
# [3] = A CellTox Green Cytotoxicity Assay to monitor cytotoxicity in HepG2 cells - 0 hour (AID 1224882); also: nearly all actives have a fitted effect of over 35% in size; also: potency is read from the fitted curve at half-maximal effect
# In short: (§3)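 Nonlytic assay: viable cells exclude the dye, so fluorescence scales with cell death. HepG2 at 600 cells/well, compounds added after 5 h, signal read across 40 h.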
# [4] = A CellTox Green Cytotoxicity Assay to monitor cytotoxicity in HEK293 cells - 8 hour (AID 1224884); also: nearly all actives have a fitted effect of over 35% in size; also: potency is read from the fitted curve at half-maximal effect
# In short: as §2
# [5] = qHTS RealTime-Glo MT Cell Viability Assay in HepG2 cells - 16 hour (AID 1224885); also: nearly all actives have a fitted effect of over 50% in size
# In short: (§4)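 HepG2 cells (600/well) were dispensed with RealTime-Glo reagents, incubated 5 h at 37 °C, then treated with compounds in DMSO for up to 40 h. Nonlytic NanoLuc luminescence reflecting viable cells was read at each stated time point.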
# [6] = qHTS RealTime-Glo MT Cell Viability Assay in HEK293 cells - 24 hour (AID 1224886); also: top concentration of the series differs between compounds; nearly all actives have a fitted effect of over 50% in size
# In short: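 HEK293 cells seeded with NanoLuc/prosubstrate reagent, rested 5 h at 37 C, then dosed and kept at 37 C up to 40 h. Nonlytic real-time luminescence from viable cells read at 0, 8, 16, 24, 32 and 40 h.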
# [7] = qHTS RealTime-Glo MT Cell Viability Assay in HEK293 cells - 8 hour (AID 1224887); also: top concentration of the series differs between compounds; nearly all actives have a fitted effect of over 50% in size
# In short: as §1
# [8] = A CellTox Green Cytotoxicity Assay to monitor cytotoxicity in HEK293 cells - 16 hour (AID 1224888); also: nearly all actives have a fitted effect of over 35% in size
# In short: as §2
# [9] = qHTS RealTime-Glo MT Cell Viability Assay in HepG2 cells - 0 hour (AID 1224889); also: nearly all actives have a fitted effect of over 50% in size; also: potency is read from the fitted curve at half-maximal effect
# In short: as §4
# [10] = A CellTox Green Cytotoxicity Assay to monitor cytotoxicity in HepG2 cells - 8 hour (AID 1224890); also: nearly all actives have a fitted effect of over 45% in size; also: potency is read from the fitted curve at half-maximal effect
# In short: as §3
# [11] = qHTS assay to identify small molecule antagonists of the androgen receptor (AR) signaling pathway using the MDA cell line in the presence of 0.5 nM R1881 - cell viability counter screen (AID 1259242); also: nearly all actives have a fitted effect of over 45% in size
# In short: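 R1881 at 0.5 nM final stimulated MDA-kb2 cells during 16 hr compound treatment at 37C. Cytotoxicity read: CellTiter-Fluor fluorescence after 30 min.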
# [12] = biological target: Estrogen receptor (Homo sapiens) (UniProt P03372); assay: qHTS assay to identify small molecule antagonists of the estrogen receptor alpha (ER-alpha) signaling pathway using the BG1 cell line in the presence of 0.1 nM 17-beta-estradiol (AID 1259244); also: nearly all actives have a fitted effect of over 50% in size
# In short: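 VM7Luc4E2; 4xERE-luciferase; 0.1 nM E2 final; 22 h co-incubation, 37C; ONE-Glo luminescence after 30 min at room temperature.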
# [13] = qHTS assay to identify small molecule phospholipidosis (PLD) inducers (AID 1259344; active = well fitted curve in the direction sought with a large enough effect; an effect the other way counts as inactive or inconclusive)
# In short: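 Fluorescent phospholipid staining (LipidTOX Red) measured by automated microscopy in fixed HepG2 cells after 24 h treatment; nuclei counterstained with Hoechst 33342; amiodarone as reference inducer.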
# [14] = qHTS assay to identify small molecule HDAC inhibitors (AID 1259364);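 also: wild-type HCT-116 cells with endogenous class I/II HDAC activity; top concentration of the series differs between compounds; nearly all actives have a fitted effect of over 45% in size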
# In short: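 Relative class I and II HDAC activity is taken from the luminogenic signal in HCT-116 cells, with compound exposure 2 hr and reagent development 30 min at room temperature.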
# [15] = qHTS assay to identify small molecule HDAC inhibitors - cell viability counter screen (AID 1259365)
# In short: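 CellTiter-Glo luminescence (30 min, room temperature) reported viability after a 2 h compound exposure at 37 C. Cells: wild-type HCT-116, 1,500 per well, seeded the night before.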
# [16] = qHTS assay to identify small molecule agonists of the sonic hedgehog signaling (Shh) pathway - cell viability counter screen (AID 1259366); also: nearly all actives have a fitted effect of over 50% in size; also: potency is read from the fitted curve at half-maximal effect
# In short: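 Cytotoxicity counter screen: CellTiter-Fluor reagent added after 23 h compound exposure, then 1 h at 37C and fluorescence read. Cells were 3T3 Gli1-Luc, seeded 2,000 per well and dosed 4 h post-plating.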
# [17] = qHTS assay to identify small molecule antagonists of the sonic hedgehog signaling (Shh) pathway - cell viability counter screen (AID 1259367); also: nearly all actives have a fitted effect of over 55% in size; also: potency is read from the fitted curve at half-maximal effect
# In short: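 Using CellTiter-Fluor, viability of Gli1-Luc reporter 3T3 cells is read by fluorescence in the wells used for the Shh luciferase assay. Treatment lasts 23 hr with conditioned medium, then reagent 1 hr at 37C.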
# [18] = A CellTox Green Cytotoxicity Assay to monitor cytotoxicity in HepG2 cells - 32 hour (AID 1224883); also: nearly all actives have a fitted effect of over 50% in size
# In short: as §3
# [19] = qHTS assay to identify small molecule antagonists of the estrogen receptor alpha (ER-alpha) signaling pathway using the BG1 cell line in the presence of 0.1 nM 17-beta-estradiol - cell viability counter screen (AID 1259241); also: nearly all actives have a fitted effect of over 40% in size
# In short: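 Cytotoxicity counter-screen: live-cell protease activity measured by fluorescence (30 min reagent step) in the same wells. Cells were VM7Luc4E2 with endogenous ER-alpha and ERE-driven luciferase, treated 22 hr at 37C alongside 0.1 nM 17beta-estradiol final.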
# [20] = biological target: Androgen receptor (Homo sapiens) (UniProt P10275); assay: qHTS assay to identify small molecule antagonists of the androgen receptor (AR) signaling pathway using the MDA cell line in the presence of 0.5 nM R1881 (AID 1259243); also: nearly all actives have a fitted effect of over 50% in size
# In short: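 We exposed MDA-kb2 cells to compounds under 0.5 nM R1881 stimulation for 16 hr at 37C and quantified MMTV-driven luciferase by luminescence.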
# Chain of Androgen receptor (Homo sapiens) (P10275 whole entry, looked up): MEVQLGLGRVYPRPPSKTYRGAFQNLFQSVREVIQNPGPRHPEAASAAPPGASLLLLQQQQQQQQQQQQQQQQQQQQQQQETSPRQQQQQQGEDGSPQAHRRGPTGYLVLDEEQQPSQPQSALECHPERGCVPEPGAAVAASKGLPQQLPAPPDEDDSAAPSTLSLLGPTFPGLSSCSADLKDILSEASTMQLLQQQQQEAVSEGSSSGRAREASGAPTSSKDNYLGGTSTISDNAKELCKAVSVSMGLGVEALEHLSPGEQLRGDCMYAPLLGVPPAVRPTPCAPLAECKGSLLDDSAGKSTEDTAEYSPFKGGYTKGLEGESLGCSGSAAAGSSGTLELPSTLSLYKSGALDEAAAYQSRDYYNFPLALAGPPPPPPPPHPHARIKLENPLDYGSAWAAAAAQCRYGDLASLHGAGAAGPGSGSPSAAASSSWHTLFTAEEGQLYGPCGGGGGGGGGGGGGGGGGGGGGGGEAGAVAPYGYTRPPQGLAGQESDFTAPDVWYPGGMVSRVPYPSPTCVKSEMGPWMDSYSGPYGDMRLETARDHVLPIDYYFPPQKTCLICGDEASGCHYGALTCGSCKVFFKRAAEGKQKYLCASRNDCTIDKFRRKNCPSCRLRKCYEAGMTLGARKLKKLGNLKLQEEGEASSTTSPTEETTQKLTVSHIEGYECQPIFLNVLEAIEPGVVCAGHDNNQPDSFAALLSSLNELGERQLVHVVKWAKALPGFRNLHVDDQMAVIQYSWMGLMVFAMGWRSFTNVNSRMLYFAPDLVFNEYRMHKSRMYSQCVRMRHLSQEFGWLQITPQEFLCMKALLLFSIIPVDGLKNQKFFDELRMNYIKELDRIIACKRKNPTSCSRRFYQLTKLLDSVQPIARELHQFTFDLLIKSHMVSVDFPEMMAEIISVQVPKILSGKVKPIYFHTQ
# Chain of Estrogen receptor (Homo sapiens) (P03372 whole entry, looked up): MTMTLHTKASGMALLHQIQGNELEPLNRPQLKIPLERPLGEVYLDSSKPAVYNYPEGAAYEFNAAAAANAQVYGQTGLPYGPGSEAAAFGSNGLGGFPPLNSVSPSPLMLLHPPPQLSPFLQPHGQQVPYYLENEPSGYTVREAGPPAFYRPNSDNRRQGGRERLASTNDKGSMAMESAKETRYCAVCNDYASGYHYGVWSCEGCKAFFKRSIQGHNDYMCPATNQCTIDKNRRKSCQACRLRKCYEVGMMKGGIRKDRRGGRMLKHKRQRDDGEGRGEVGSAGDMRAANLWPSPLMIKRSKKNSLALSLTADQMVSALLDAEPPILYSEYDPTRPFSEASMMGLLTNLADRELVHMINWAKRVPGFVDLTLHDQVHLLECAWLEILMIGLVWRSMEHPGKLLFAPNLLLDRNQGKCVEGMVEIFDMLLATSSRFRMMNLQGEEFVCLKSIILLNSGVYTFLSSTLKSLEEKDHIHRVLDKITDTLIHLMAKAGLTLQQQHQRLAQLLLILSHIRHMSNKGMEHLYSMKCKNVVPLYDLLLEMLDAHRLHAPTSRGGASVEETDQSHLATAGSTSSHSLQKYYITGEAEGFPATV
SMILES,Potency [1],Potency [2],Potency [3],Potency [4],Potency [5],Potency [6],Potency [7],Potency [8],Potency [9],Potency [10],Potency [11],Potency [12],outcome [13],Potency [14],outcome [15],Potency [16],Potency [17],Potency [18],Potency [19],Potency [20]
COC(=O)[C@H](Cc1ccccc1)NC(=O)[C@@H](N)CC(=O)O (H-Asp-Phe-OMe),inactive,inactive,inactive,inactive,inactive,inactive,inactive,inactive,inactive,inactive,inactive,inactive,inactive,inactive,inactive,inactive,inactive,–,–,–
CCCC(CCC)C(=O)O,inactive,inactive,inactive,inactive,–,inactive,inactive,inactive,inactive,inactive,inactive,inactive,inactive,–,inactive,inactive,inactive,inactive,–,–
NC(=O)NC1NC(=O)NC1=O (configuration not stated),inactive,inactive,inactive,inactive,inactive,inactive,inactive,inactive,inactive,inactive,inactive,–,inactive,–,inactive,inactive,inactive,inactive,inactive,–
NC(=O)c1cnccn1,inactive,inactive,inactive,inactive,–,inactive,inactive,inactive,inactive,inactive,inactive,inactive,inactive,–,inactive,inactive,inactive,inactive,–,–
CCC1(c2ccccc2)C(=O)NCNC1=O,inactive,inactive,inactive,inactive,inactive,inactive,inactive,inactive,inactive,inactive,inactive,–,inactive,inactive,inactive,inactive,inactive,–,inactive,–
Cc1cc(=O)[nH]c(=S)[nH]1,inactive,inactive,inactive,inactive,inactive,inactive,inactive,inactive,inactive,inactive,inactive,inactive,inactive,–,inactive,inactive,inactive,–,–,–
CCCCC1C(=O)N(c2ccccc2)N(c2ccccc2)C1=O,inactive,inactive,inactive,inactive,–,inactive,inactive,inactive,–,inactive,inactive,inactive,inactive,inactive,inactive,inactive,inactive,inactive,inactive,–
Cc1ccc(S(=O)(=O)NC(=O)NN2CCCCCC2)cc1,inactive,inactive,inactive,inactive,–,inactive,inactive,inactive,inactive,inactive,inactive,inactive,inactive,–,inactive,inactive,inactive,–,inactive,–
Cc1noc(NS(=O)(=O)c2ccc(N)cc2)c1C,inactive,inactive,inactive,inactive,inactive,inactive,inactive,inactive,inactive,inactive,inactive,inactive,inactive,inactive,inactive,inactive,inactive,–,inactive,–
O=C(O)CCC(=O)O,inactive,–,inactive,inactive,inactive,inactive,inactive,inactive,inactive,inactive,inactive,inactive,inactive,–,inactive,inactive,inactive,inactive,inactive,–
NC(=O)c1ccccc1O,inactive,inactive,inactive,inactive,inactive,inactive,inactive,inactive,inactive,inactive,inactive,inactive,inactive,–,inactive,inactive,inactive,inactive,inactive,–
CCCCOC(=O)CC(CC(=O)OCCCC)(OC(C)=O)C(=O)OCCCC,inactive,–,inactive,inactive,inactive,inactive,inactive,inactive,inactive,inactive,inactive,–,inactive,inactive,inactive,inactive,inactive,inactive,inactive,–
O=c1cc[nH]c(=S)[nH]1,inactive,inactive,inactive,inactive,inactive,inactive,inactive,inactive,inactive,inactive,inactive,inactive,inactive,inactive,inactive,inactive,inactive,–,–,–
O=C(C1CCCCC1)N1CC(=O)N2CCc3ccccc3C2C1 (configuration not stated),inactive,inactive,inactive,inactive,inactive,inactive,inactive,inactive,inactive,inactive,inactive,–,inactive,inactive,inactive,–,inactive,–,–,–
C/C=C/c1ccc(OC)cc1,inactive,inactive,inactive,inactive,–,inactive,inactive,inactive,inactive,inactive,inactive,–,inactive,inactive,inactive,inactive,inactive,inactive,–,–
CC(O)C(=O)O (configuration not stated),inactive,inactive,inactive,inactive,inactive,inactive,inactive,inactive,inactive,inactive,inactive,inactive,inactive,–,inactive,inactive,inactive,–,inactive,–

SMILES,Potency [1],Potency [2],Potency [3],Potency [4],Potency [5],Potency [6],Potency [7],Potency [8],Potency [9],Potency [10],Potency [11],Potency [12],outcome [13],Potency [14],outcome [15],Potency [16],Potency [17],Potency [18],Potency [19],Potency [20]
CC(=O)NS(=O)(=O)c1ccc(N)cc1,inactive,inactive,inactive,inactive,–,inactive,inactive,inactive,inactive,inactive,inactive,inactive,inactive,–,inactive,inactive,inactive,inactive,inactive,–
NNC(=O)c1ccncc1,inactive,inactive,inactive,inactive,–,inactive,inactive,inactive,inactive,inactive,inactive,inactive,inactive,–,inactive,inactive,inactive,–,–,–
O=C1NC(=O)c2ccccc21,inactive,inactive,inactive,inactive,inactive,inactive,inactive,inactive,inactive,inactive,inactive,–,–,–,inactive,inactive,inactive,inactive,–,–
Nc1ccc(S(=O)(=O)Nc2nccs2)cc1,inactive,inactive and 43.6 µM (active),inactive and 43.6 µM (active),inactive and 49 µM (active),inactive,inactive,inactive,–,inactive,inactive and 43.6 µM (active),inactive,inactive,inactive,–,inactive,inactive,inactive,–,inactive,–
Oc1ccc(/C=C/c2cc(O)cc(O)c2)cc1,inactive,inactive,inactive,inactive,inactive,–,inactive,inactive,inactive,inactive,inactive,inactive,inactive,–,inactive,21.9 µM (active) and 24.3 µM (active),30.9 µM (active) and 27.3 µM (active),–,–,inactive
CCOc1ccc(NC(=O)CC(C)O)cc1 (configuration not stated),inactive,inactive,inactive,inactive,inactive,inactive,inactive,inactive,inactive,inactive,inactive,–,inactive,–,inactive,inactive,inactive,–,–,–
CCCCCCCCCCCCCCCC(=O)O,inactive,inactive,inactive,inactive,–,inactive,inactive,inactive,inactive,inactive,inactive,–,inactive,–,inactive,inactive,inactive,inactive,inactive,–
Cc1ccc(C)c(OCCCC(C)(C)C(=O)O)c1,inactive,inactive,inactive,inactive,–,inactive,inactive,inactive,inactive,inactive,inactive,inactive,inactive,inactive,inactive,inactive,inactive,–,inactive,inactive
O=c1ccc2ccccc2o1,inactive,inactive,inactive,inactive,–,inactive,inactive,inactive,inactive,inactive,inactive,inactive,inactive,–,inactive,inactive,inactive,–,–,–
Cn1cc[nH]c1=S,inactive,inactive,inactive,inactive,inactive,inactive,inactive,inactive,inactive,inactive,inactive,inactive,inactive,–,inactive,inactive,inactive,inactive,inactive,–
Nc1ccc(O)c(C(=O)O)c1,inactive,inactive,inactive,inactive,–,inactive,inactive,inactive,inactive,inactive,inactive,inactive,inactive,inactive,inactive,inactive,inactive,inactive,inactive,–
C[C@]12C=CC(=O)C=C1CC[C@@H]1[C@@H]2[C@@H](O)C[C@@]2(C)[C@H]1CC[C@]2(O)C(=O)CO,inactive,inactive,inactive,inactive,inactive,inactive,inactive,inactive,21.6 µM (active) and 19.5 µM (active),inactive,inactive,inactive,inactive,–,inactive,inactive,inactive,–,inactive,–
NC(N)=NC(=O)c1nc(Cl)c(N)nc1N,inactive,inactive,inactive,inactive,inactive,inactive,inactive,inactive,inactive,inactive,inactive,inactive,inactive,–,inactive,inactive,inactive,–,inactive,–
Cc1cc(=O)n(-c2ccccc2)n1C,inactive,44.8 µM (active) and inactive,inactive,inactive,inactive,inactive,inactive,–,inactive,inactive,inactive,inactive,inactive,inactive,inactive,inactive,inactive,–,inactive,inactive
Nc1ccn([C@H]2CC[C@@H](CO)O2)c(=O)n1,inactive,inactive,inactive,inactive,–,inactive,inactive,inactive,inactive,inactive,inactive,inactive,inactive,inactive,inactive,inactive,inactive,inactive,–,–
O=C(c1ccccc1)C(O)c1ccccc1 (configuration not stated),inactive,inactive,inactive,inactive,–,inactive,inactive,inactive,inactive,inactive,inactive,–,inactive,inactive,inactive,inactive,inactive,inactive,inactive,–
